Measured values published in PubChem BioAssay.
The source made the active and inactive calls. Unless noted, how the calls were made is not given here.

Tests used:
[1] = A549 cell viability effects, profiling panel, calcein-AM fluorescence, 48 h, basal (AID 1162); details: higher = more signal; further: test concentration not given here
[2] = adipocyte viability effects, profiling panel, cell-based, 3T3-L1 adipocytes, calcein-AM fluorescence, 48 h, basal (AID 1163); details: 3T3-L1 adipocytes viability, higher = more signal; further: test concentration not given here
[3] = HepG2 cell viability effects, profiling panel, calcein-AM fluorescence, 48 h, basal (AID 1164); details: higher = more signal; further: test concentration not given here
[4] = MM1S cell viability effects, profiling panel, calcein-AM fluorescence, 48 h, basal (AID 1165); details: higher = more signal;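 further: viability of MM1S multiple myeloma cells under basal unstimulated conditions; test concentration not given here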
[5] = basal RPMI8226 viability, no added stimulus, profiling panel, cell-based, calcein-AM fluorescence, 48 h, PK04 Diversity Set (AID 1166); details: RPMI8226 myeloma viability, higher = more signal;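 further: cells grown under basal conditions without added stimulus; test concentration not given here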
[6] = basal HepG2 mitochondrial membrane potential changes, profiling panel, cell-based, JC-1 fluorescence, 24 h, 100 nL compound (AID 1167); details: higher = more signal; further: test concentration not given here
[7] = basal 3T3-L1 adipocyte mitochondrial potential changes, profiling panel, cell-based, JC-1 fluorescence, 3T3-L1 adipocytes, 24 h, 100 nL compound (AID 1168); details: JC-1 mitochondrial fluorescence, higher = more signal, called active from +8 up or from −8 down; further: test concentration not given here
[8] = basal RPMI8226 mitochondrial membrane potential changes, profiling panel, cell-based, JC-1 fluorescence, 24 h, 100 nL compound (AID 1169); details: RPMI8226 myeloma, JC-1 mitochondrial potential fluorescence, higher = more signal; further: test concentration not given here
[9] = basal MM1S mitochondrial membrane potential changes, profiling panel, cell-based, JC-1 fluorescence, 24 h, 100 nL compound (AID 1170); details: higher = more signal; further: test concentration not given here
[10] = A549 lung cancer cell viability effects, profiling panel, resazurin fluorescence, 24 h, PK04 Diversity Set (AID 1171); details: higher = more signal, called active from +8 up or from −8 down; further: test concentration not given here
[11] = HepG2 liver cancer cell viability effects, profiling panel, resazurin fluorescence, 24 h, PK04 Diversity Set (AID 1172); details: higher = more signal; further: test concentration not given here
[12] = basal S. cerevisiae growth modulation, no modifier, primary screen, OD600, strain BY4716, 24 h, basal condition (AID 1173); details: OD600, 24 h, higher = more signal, called active from +8 up or from −8 down
[13] = MM1S myeloma cell viability, profiling panel, resazurin fluorescence, basal, 24 h, PK04 Diversity Set (AID 1174); details: higher = more signal, called active from +8 up or from −8 down;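 further: MM1S multiple myeloma cell line; test concentration not given here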
[14] = target: Dihydroorotate dehydrogenase (quinone), mitochondrial (Plasmodium falciparum (isolate 3D7)) (UniProt Q08210); test: PfDHODH enzyme inhibitors, primary screen, biochemical, C-terminal His tag, absorbance 600 nm (AID 1175); details: DCIP absorbance 600 nm, higher = more signal, called active from +8 up or from −8 down;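 further: recombinant parasite enzyme with a five histidine tag at its C terminus; test concentration not given here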
Chain of Dihydroorotate dehydrogenase (quinone), mitochondrial (Plasmodium falciparum (isolate 3D7)) (Q08210 whole entry, looked up): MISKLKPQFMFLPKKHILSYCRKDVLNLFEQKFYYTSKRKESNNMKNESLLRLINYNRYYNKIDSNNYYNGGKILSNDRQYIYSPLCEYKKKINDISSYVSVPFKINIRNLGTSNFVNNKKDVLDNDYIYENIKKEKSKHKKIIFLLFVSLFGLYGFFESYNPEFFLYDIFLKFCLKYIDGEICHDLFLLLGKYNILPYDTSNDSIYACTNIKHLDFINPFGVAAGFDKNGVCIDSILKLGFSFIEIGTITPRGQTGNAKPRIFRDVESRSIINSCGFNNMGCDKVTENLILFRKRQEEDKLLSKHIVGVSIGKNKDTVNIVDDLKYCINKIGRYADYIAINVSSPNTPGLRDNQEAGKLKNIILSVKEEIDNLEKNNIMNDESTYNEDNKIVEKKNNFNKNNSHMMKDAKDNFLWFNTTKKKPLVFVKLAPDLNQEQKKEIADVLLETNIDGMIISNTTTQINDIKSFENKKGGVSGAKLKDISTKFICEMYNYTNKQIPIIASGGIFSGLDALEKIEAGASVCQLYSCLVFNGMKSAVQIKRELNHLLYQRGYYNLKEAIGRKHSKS

[15] = P. aeruginosa biofilm formation inhibitors, primary screen, strain PAO1, LB-PBS medium, absorbance 600 nm (AID 1176); further: test concentration not given here; details: P. aeruginosa PAO1 growth/biofilm, A600, 12 h; higher = more signal
[16] = S. cerevisiae RM11-1a growth modifiers, primary screen, strain RM11-1a, OD600, basal, 24 h (AID 1177); details: OD600, 24 h, higher = more signal, called active from +8 up or from −8 down;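 further: cultures grown under basal conditions with no added stressor; test concentration not given here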
[17] = E. coli acrAB mutant growth effects, primary screen, E. coli filamentation inducers, strain DRC39, OD650, 24 h (AID 1178); details: higher = more signal, called active from +8 up or from −8 down;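 further: growth measured as culture turbidity by optical density at 650 nm; test concentration not given here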
[18] = E. coli acrAB mutant growth effects, primary screen, E. coli filamentation inducers, strain DRC39, OD650, 48 h (AID 1179);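 further: screen aims at cell division blockers that make cells filament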; details: E. coli DRC39 delta-acrAB growth, higher = more signal, called active from +8 up or from −8 down
[19] = RPMI8226 myeloma cell viability, profiling panel, resazurin fluorescence, basal, 24 h, PK04 Diversity Set (AID 1180); details: higher = more signal;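 further: RPMI8826 multiple myeloma cell line at 5000 cells per well; test concentration not given here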
[20] = target: E3 ubiquitin-protein ligase XIAP (Homo sapiens) (UniProt P98170); test: XIAP binders, primary screen, biophysical, small-molecule microarray, fluorescence 635 nm (AID 1181); details: small-molecule microarray binding, higher = more signal;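 further: score merges 667 nm emission and signal to noise over triplicate slides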
Chain of E3 ubiquitin-protein ligase XIAP (Homo sapiens) (P98170 whole entry, looked up): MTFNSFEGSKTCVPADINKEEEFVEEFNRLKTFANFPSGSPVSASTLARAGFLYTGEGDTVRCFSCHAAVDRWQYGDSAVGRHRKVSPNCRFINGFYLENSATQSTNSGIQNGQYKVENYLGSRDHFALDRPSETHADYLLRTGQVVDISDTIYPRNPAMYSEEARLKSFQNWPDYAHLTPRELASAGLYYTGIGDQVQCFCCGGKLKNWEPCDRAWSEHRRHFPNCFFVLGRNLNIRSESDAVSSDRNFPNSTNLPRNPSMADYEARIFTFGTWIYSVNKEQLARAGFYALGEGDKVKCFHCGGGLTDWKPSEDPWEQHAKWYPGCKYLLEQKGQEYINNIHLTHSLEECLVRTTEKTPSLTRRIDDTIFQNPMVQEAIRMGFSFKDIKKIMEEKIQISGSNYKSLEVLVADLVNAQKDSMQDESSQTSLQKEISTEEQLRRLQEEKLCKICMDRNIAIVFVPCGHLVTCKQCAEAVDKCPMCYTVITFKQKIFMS

| SMILES | z-score [1] | z-score [2] | z-score [3] | z-score [4] | z-score [5] | z-score [6] | z-score [7] | z-score [8] | z-score [9] | z-score [10] | z-score [11] | z-score [12] | z-score [13] | composite z-score [14] | z-score [15] | z-score [16] | z-score [17] | z-score [18] | z-score [19] | composite z-score [20] |
| --- | --- | --- | --- | --- | --- | --- | --- | --- | --- | --- | --- | --- | --- | --- | --- | --- | --- | --- | --- | --- |
| O=C1C2C=CC(C(O)c3ccc4c(c3)OCO4)N(Nc3ccc([N+](=O)[O-])cc3)C2C(=O)N1c1ccccc1 (stereo not given) | -0.649 | -1.09 | 0.199 | 0.259 | -0.169 | -0.941 | -0.856 (inactive) | 0.575 | -0.77 | -0.0894 (inactive) | -0.415 | -0.13 (inactive) | -0.104 (inactive) | -1.46 (inactive) | 0.0641 (inactive) | -0.729 (inactive) | -1.15 (inactive) | -0.411 (inactive) | -0.56 | 0.191 |
| COCCOC(=O)N1C(=O)[C@@]2(c3cc(C#CC4(O)CCCCCC4)ccc31)[C@H](c1ccccc1OCCO)N1[C@H](c3ccccc3)[C@H](c3ccccc3)OC(=O)[C@H]1[C@@H]2C(=O)N1CCc2cc(OC)c(OC)cc2C1 | -0.329 | 0.346 | -0.011 | -0.889 | -1.76 | -0.0229 | 0.0348 (inactive) | -0.686 | -1.14 | 0.512 (inactive) | 0.598 | 2.06 (inactive) | -0.9 (inactive) | 0.445 (inactive) | 2.26 (inactive) | 3.05 (inactive) | -0.404 (inactive) | -0.405 (inactive) | -0.203 | -0.127 |
| COc1ccc(C#Cc2ccc3c(c2)[C@]2(C(=O)N3)[C@H](c3ccc(O)cc3)N3[C@H](c4ccccc4)[C@H](c4ccccc4)OC(=O)[C@H]3[C@@H]2C(=O)N2CCc3cc(OC)c(OC)cc3C2)cc1 | -0.258 | -0.817 | -0.0752 | -0.405 | -2.87 | -0.458 | 2.25 (inactive) | -0.727 | -0.418 | -0.565 (inactive) | 0.449 | 1.14 (inactive) | -0.309 (inactive) | -0.103 (inactive) | 1.37 (inactive) | 0.816 (inactive) | -0.101 (inactive) | 0.304 (inactive) | -0.333 | -0.0582 |
| CC(C)=CCCC(C)=CC(O)C1C=CC2C(=O)N(c3ccccc3)C(=O)C2N1Nc1ccc(C(C)C)cc1 (stereo not given) | -1.27 | -0.276 | -0.964 | 0.105 | -0.589 | -1.09 | -0.696 (inactive) | 0.465 | 1.06 | 0.38 (inactive) | -0.307 | 0.125 (inactive) | -0.862 (inactive) | 0.484 (inactive) | 0.0616 (inactive) | 1.47 (inactive) | -0.427 (inactive) | -0.306 (inactive) | -0.463 | -0.0382 |
| O=C(O)[C@H]1C[C@H]2C(=O)N3CCC[C@H]3C(=O)N2[C@H]1c1ccc(O)cc1 | 0.835 | 0.469 | 0.0504 | -0.8 | 0.0046 | 1.38 | -0.0658 (inactive) | -0.703 | -0.22 | 0.799 (inactive) | 0.684 | -0.171 (inactive) | 1.1 (inactive) | -0.453 (inactive) | 0.0778 (inactive) | 0.208 (inactive) | 0.408 (inactive) | 0.715 (inactive) | 1.07 | 0.125 |
| NC(=O)NCC#Cc1ccc2c(c1)[C@]1(C(=O)N2)[C@H](C(=O)O)[C@H]2C(=O)O[C@H](c3ccccc3)[C@H](c3ccccc3)N2[C@@H]1c1ccc(O)cc1 | 0.715 | 0.407 | 0.611 | -0.944 | 0.0565 | -1.43 | -1.56 (inactive) | 0.123 | 0.126 | 1.22 (inactive) | 0.891 | -0.0841 (inactive) | 0.587 (inactive) | -1.63 (inactive) | 0.393 (inactive) | 0.0591 (inactive) | -0.131 (inactive) | -0.0796 (inactive) | 0.902 | 0.0043 |
| O[C@@H](Cc1ccccc1)[C@@H](/C=C/C1CC1)NCc1cccc(Cl)c1 | 0.399 | -0.15 | -1.39 | -3.35 | -2.71 | -0.626 | 0.713 (inactive) | -1.01 | -1.7 | -0.707 (inactive) | -0.891 | -9.37 (active) | -1.22 (inactive) | -0.316 (inactive) | -0.344 (inactive) | -1.15 (inactive) | 0.451 (inactive) | -0.957 (inactive) | -1.18 | -0.175 |
| COC(=O)c1c(CC[C@@H](CO)NC(=O)N[C@H](Cc2ccccc2)Cn2cc(-c3ccccn3)nn2)oc(C(C)=O)c1C(=O)OC | 0.372 | 0.337 | -0.362 | 0.258 | -0.406 | -0.607 | -0.821 (inactive) | -0.0316 | -0.131 | -0.533 (inactive) | -1.62 | -0.295 (inactive) | -1.13 (inactive) | 0.0502 (inactive) | -0.0149 (inactive) | -0.559 (inactive) | -0.347 (inactive) | -0.793 (inactive) | -0.857 | -0.135 |
| COC(=O)[C@@]1(Cc2ccccc2)[C@H]2c3cc(C(=O)N(C)C)n(Cc4ccc(OC)c(OC)c4)c3C[C@H]2CN1C(=O)c1ccccc1 | -1.29 | -0.24 | 0.148 | -1.42 | -2.64 | 0.811 | -1.12 (inactive) | -0.706 | -1.14 | -1.2 (inactive) | -0.872 | 0.721 (inactive) | -0.799 (inactive) | -0.831 (inactive) | 0.302 (inactive) | 0.358 (inactive) | -0.874 (inactive) | -0.695 (inactive) | -2.19 | -0.289 |
